Reference: ChEMBL document CHEMBL3988442, “University of Dundee, Small-Polar-MMV Screening Library” (2021)
About 900 (1.7%) of roughly 53,000 compounds showed an effect of 50% or more. The full list was thinned out, with strong results kept by preference.

Each molecule was assayed on Mycobacterium tuberculosis (assay: Cornell - Phenotypic assay to identify agents that inhibit growth of Mycobacterium tuberculosis). Conditions: 10 mM as filed; unlikely as a test dose.
Type: functional
Design: scale not given: direction of the effect not stated beside the values
For `C1CN(Cc2noc(C3CC3)n2)CCN(Cc2nnc(C3CC3)o2)C1`, the “Percent Effect” value was -22.59%. With `COC1(CNC(=O)c2ccoc2)CCSC1` (stereo unspecified) the “Percent Effect” value was -5.057%. With `CCCNC(=O)CCNC(=O)N1CCC(=Cc2ccccc2)CC1` the “Percent Effect” value was -1.003%. With `Cc1nc(NCC2CCOCC2)cc(C2CCN2S(C)(=O)=O)n1` (stereo unspecified) the “Percent Effect” value was 10.58%. `Cc1nonc1OCCNC(=O)COc1ccc(F)cc1F` was tested, and the “Percent Effect” value was 26.66%. With `CSCCC1c2nc[nH]c2CCN1Cc1cc(Cl)ccc1O` (stereo unspecified) the “Percent Effect” value was 102.1%. `CC1CCC(NS(=O)(=O)CC(=O)Nc2ccccc2N2CCCC2)CC1` (stereo unspecified) was tested, and the “Percent Effect” value was 81.68%. For `COc1ccc(CNC(=O)CNc2ccccc2OC)cc1`, the “Percent Effect” value was 22.93%. With `Cc1ccc(CNS(=O)(=O)CCCC#N)cc1F` the “Percent Effect” value was 6.478%. In the case of `CCCn1cc(-c2ccnc(NC3CCCc4ccccc43)n2)c(C)n1` (stereo unspecified), the “Percent Effect” value is reported as 106.6%. `CCC(O)CNc1ccc(-c2nc(CC(C)C)no2)cn1` (stereo unspecified) was tested, and the “Percent Effect” value was 50.96%. `Clc1ccccc1-c1nc(CNC2CCc3ncnn3C2)co1` (stereo unspecified) was tested, and the “Percent Effect” value was -41.84%. With `CCOc1cccc(CNc2cccc(C(=O)OC)c2)c1O` the “Percent Effect” value was 2.238%. With `CC(C)c1noc(C[S+]([O-])CC(=O)Nc2ccc(F)c(F)c2)n1` (stereo unspecified) the “Percent Effect” value was 60.65%. With `CC(C)NC(=O)[C@H]1CN(Cc2ccccc2)C[C@@H]1C(=O)c1ccccc1` the “Percent Effect” value was 38.41%. With `COC(=O)c1cccc(CN(C)C(C)c2ccccn2)c1` (stereo unspecified) the “Percent Effect” value was 21.51%. With `CC(C)c1nc(CSc2nnc(C3CC3)n2CC(N)=O)no1` the “Percent Effect” value was 15.19%. In the case of `Cc1cnn(C2CN(Cc3nc4cc(Cl)ccc4n3C)C2)c1`, the “Percent Effect” value is reported as 63.15%. For `Cc1nn(C)cc1CN1CCN(CC2(c3ccccc3)CC2)CC1`, the “Percent Effect” value was 18.35%. For `O=C(Nc1cccc(CN2CCC(CO)CC2)c1)c1cc(Cl)c[nH]1`, the “Percent Effect” value was -16.48%. With `C=C(C)COc1ccccc1C(=O)NCc1nc(C)cc(=O)[nH]1` the “Percent Effect” value was 11.83%. With `c1ccc(C(NCc2nnc(-c3ccco3)o2)C2CCC2)cc1` (stereo unspecified) the “Percent Effect” value was 14.05%. With `O=C1NC[C@]2(CC[C@@H](C(=O)N3CCCC(O)C3)CC2)Oc2ccccc21` (stereo partly specified) the “Percent Effect” value was -1.738%. For `COC(=O)[C@H](CC(C)C)NC(=O)c1snnc1-c1ccc(OC)cc1`, the “Percent Effect” value was 25.36%. For `O=C(CN1CCc2cncnc2C1)Nc1ccc(Cl)cn1`, the “Percent Effect” value was -14.12%. In the case of `CC(C)(C)Oc1ccncc1NCc1cscn1`, the “Percent Effect” value is reported as 55.35%. For `Cc1ccc(F)cc1S(=O)(=O)Nc1cnc(N2CCCC2)nc1`, the “Percent Effect” value was 13.98%. `CCn1nnc(NCc2cc(Br)cc(Br)c2OC)n1` was tested, and the “Percent Effect” value was 31.18%. With `C1CCN(CCN2CCCCC2C2OCCO2)CC1` (stereo unspecified) the “Percent Effect” value was 10.52%. `Cc1cc(N2CCCC(c3[nH]ncc3Cc3ccccc3)C2)nc(N)n1` (stereo unspecified) was tested, and the “Percent Effect” value was 13.81%. `Cc1ccc(CN2CCC3(C2)C(=O)N(CC(C)C)c2ccccc23)s1` (stereo unspecified) was tested, and the “Percent Effect” value was 50.09%. In the case of `Cc1cc2nc(C(C)C)cc(N3CCC(N(C)C)C3)n2n1` (stereo unspecified), the “Percent Effect” value is reported as 32.15%. In the case of `Cc1cc2c(=O)n(CC(=O)N3CCn4cccc4C3C(C)C)cnc2s1` (stereo unspecified), the “Percent Effect” value is reported as 56.81%. `O=S(=O)(c1ccc(F)c(F)c1)N1CCCC(c2nccs2)C1` (stereo unspecified) was tested, and the “Percent Effect” value was -0.9721%. For `Cc1cnn(CCNCc2nnc(C3CC3)o2)c1`, the “Percent Effect” value was -12.52%. In the case of `COCC(=O)N1C[C@@H]2OCCN(Cc3c(C)noc3C)[C@@H]2C1`, the “Percent Effect” value is reported as -0.2298%. `COc1ccc(-c2nc(CN3CC(n4cc(C)cn4)C3)no2)cc1` was tested, and the “Percent Effect” value was 55%. For `Cc1nnc(C2Cc3ccccc3CN2Cc2ncc(Cl)n2C)o1` (stereo unspecified), the “Percent Effect” value was -18.28%. `CCOCc1cnc2n1CCN(C(=O)c1ccccc1)C2C` (stereo unspecified) was tested, and the “Percent Effect” value was -22.66%. In the case of `O=C(Nc1ccccc1OC1CCOC1)c1cc[nH]n1` (stereo unspecified), the “Percent Effect” value is reported as -18.84%. In the case of `CCNC(=O)N(Cc1cccc(OC)c1)C1CCC(O)CC1` (stereo unspecified), the “Percent Effect” value is reported as 21.75%. `COc1ccc(OC(F)F)c(NCC(=O)NCC(=O)N2CCCC2)c1` was tested, and the “Percent Effect” value was 14.52%. With `Cc1nc(-c2cccc(N3CCC(N4CCCC(C#N)C4)CC3)c2)cs1` (stereo unspecified) the “Percent Effect” value was 11.96%. With `CN(CC(=O)NC1(C)CCS(=O)(=O)C1)Cc1ccc(Br)cc1` (stereo unspecified) the “Percent Effect” value was -6.576%. `CCNc1ncc(C(=O)N[C@H](C(N)=O)c2ccccc2)cn1` was tested, and the “Percent Effect” value was -10.46%. With `O[C@@H]1CN(c2cnc3ccccc3n2)CC[C@H]1c1ccc2c(c1)OCO2` the “Percent Effect” value was 102.9%. In the case of `N#Cc1ccc(S(=O)(=O)N2CC(CC(=O)O)c3ccccc32)cc1` (stereo unspecified), the “Percent Effect” value is reported as 19.47%. `Cc1ccc(S(=O)(=O)N(C)CC(N)=O)c(Cl)c1` was tested, and the “Percent Effect” value was 18.08%. For `O=C(NC1CCCCC1)c1ccc(Oc2ccc3nncn3n2)cc1`, the “Percent Effect” value was -7.341%. With `CN(CCn1nc2ccccn2c1=O)CC(=O)NC1CC1` the “Percent Effect” value was -0.7088%. For `O[C@@H]1CN(c2nc3ccccc3o2)CC[C@H]1c1ccc2c(c1)OCO2`, the “Percent Effect” value was 1.12%. In the case of `O=c1oc2ccccc2n1CCN(CC1CCOC1)C1CC1` (stereo unspecified), the “Percent Effect” value is reported as 23.76%. `O=C(CC1CC1)NC[C@]12COC[C@H]1CN(c1ncccn1)C2.O=C(O)C(F)(F)F` was tested, and the “Percent Effect” value was 0.6787%. In the case of `O=C(Nc1ccnn1C1CCCC1)c1ccc(NC2CC2)nc1`, the “Percent Effect” value is reported as 16.19%. In the case of `Cc1nc[nH]c1CN1CCCC12CCN(c1nc3ccccc3s1)CC2`, the “Percent Effect” value is reported as -4.142%. With `COc1ccnc(N2CCN(C(=O)N3CCOCC3)CC2)n1` the “Percent Effect” value was -8.776%. `CS(=O)(=O)NCc1ncn2c1CN(C(=O)C1CCCO1)CCC2` (stereo unspecified) was tested, and the “Percent Effect” value was 5.323%. `CCC(C(=O)NCCc1nc(C)cc(C(F)(F)F)n1)n1cccn1` (stereo unspecified) was tested, and the “Percent Effect” value was -40.59%. `COc1ccc(-c2cn([C@H](CO)CC(C)C)nn2)cn1` was tested, and the “Percent Effect” value was 26.72%. In the case of `CCN(CC)C(=O)c1ccc(NC(=O)CNc2ccc(Br)cc2F)cc1`, the “Percent Effect” value is reported as -14.15%. `O=C(C[S+]([O-])Cc1csc(C2CCCC2)n1)Nc1ccccc1` (stereo unspecified) was tested, and the “Percent Effect” value was 105.1%. With `CC(=O)Nc1nc(C2CCN(C(C)C)CC2)cs1` the “Percent Effect” value was -15.97%. In the case of `Cn1ncc2c(N3CCS(=O)(=O)CC3)nc(C3CCCC3)nc21`, the “Percent Effect” value is reported as -13.36%. With `CN(C)c1nccc(N2CCO[C@H]3CN(Cc4ccsc4)C[C@H]32)n1.O=C(O)C(F)(F)F` the “Percent Effect” value was 57.1%. In the case of `Cc1noc(C)c1-c1nc(N(C)C)ncc1-c1cnccn1`, the “Percent Effect” value is reported as -5.73%. For `CC(Nc1ccc2c(c1)CCC2)c1nc(C2CC2)no1` (stereo unspecified), the “Percent Effect” value was 27.18%.
